Reference: the supplement of paper PMC8728848
Many of the other results were omitted from the sample, so the strongest signals are more common in it than they were.

Experiments:
Assay in all cases: glycan array binding signal (z-score within array); higher = stronger binding
Details in all cases: glycan notation: IUPAC condensed, linker removed; mutation: E41G
[1] = target: GlcNAc(b1-2)[GlcNAc(b1-4)]Man(a1-3)[GlcNAc(b1-4)][GlcNAc(b1-2)Man(a1-6)]Man(b1-4)GlcNAc(b1-4)GlcNAc
How it was run: (§1)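 The binding signal is a Z-score computed within each array. Data were drawn from 3228 arrays in the Consortium for Functional Glycomics database, restricted to those with a known protein sequence. Scores were averaged over arrays of the same protein sequence at different concentrations or buffers, and over linkers, and negative values can be taken as non-binding.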

[2] = target: GlcNAc(b1-2)[GlcNAc(b1-6)]Man(a1-6)[GlcNAc(b1-2)Man(a1-3)]Man(b1-4)GlcNAc(b1-4)GlcNAc
How it was run: as §1

[3] = target: GlcNAc(b1-3)Gal(b1-4)GlcNAc(b1-2)Man(a1-3)[GlcNAc(b1-3)Gal(b1-4)GlcNAc(b1-2)Man(a1-6)]Man(b1-4)GlcNAc(b1-4)GlcNAc
How it was run: as §1

[4] = target: GlcNAc(b1-3)Gal(b1-4)GlcNAc(b1-3)Gal(b1-4)GlcNAc(b1-3)Gal(b1-4)GlcNAc(b1-3)Gal(b1-4)GlcNAc(b1-2)[GlcNAc(b1-3)Gal(b1-4)GlcNAc(b1-3)Gal(b1-4)GlcNAc(b1-3)Gal(b1-4)GlcNAc(b1-3)Gal(b1-4)GlcNAc(b1-6)]Man(a1-6)[GlcNAc(b1-3)Gal(b1-4)GlcNAc(b1-3)Gal(b1-4)GlcNAc(b1-3)Gal(b1-4)GlcNAc(b1-3)Gal(b1-4)GlcNAc(b1-2)Man(a1-3)]Man(b1-4)GlcNAc(b1-4)[Fuc(a1-6)]GlcNAc
How it was run: as §1

[5] = target: GlcNAc(b1-6)Gal(b1-4)GlcNAc
How it was run: as §1

Kdn(a2-3)Gal(b1-4)GlcNAc = target: Kdn(a2-3)Gal(b1-4)GlcNAc
How it was run: as §1

[6] = target: Man(a1-2)Man(a1-2)Man(a1-3)Man
How it was run: as §1

[7] = target: Man(a1-2)Man(a1-2)Man(a1-6)[Man(a1-3)]Man
How it was run: as §1

Man(a1-2)Man(a1-3)Man = target: Man(a1-2)Man(a1-3)Man
How it was run: as §1

[8] = target: Man(a1-2)Man(a1-3)[Man(a1-2)Man(a1-6)]Man
How it was run: as §1

[9] = target: Man(a1-2)Man(a1-3)[Man(a1-2)Man(a1-6)]Man(a1-6)[Man(a1-2)Man(a1-2)Man(a1-3)]Man
How it was run: as §1

[10] = target: Man(a1-2)Man(a1-3)[Man(a1-6)]Man(a1-6)[Man(a1-2)Man(a1-3)]Man(b1-4)GlcNAc(b1-4)GlcNAc
How it was run: as §1

[11] = target: Man(a1-2)Man(a1-6)[Man(a1-3)]Man(a1-6)[Man(a1-2)Man(a1-2)Man(a1-3)]Man
How it was run: as §1

[12] = target: Man(a1-2)Man(a1-6)[Man(a1-3)]Man(a1-6)[Man(a1-2)Man(a1-2)Man(a1-3)]Man(b1-4)GlcNAc(b1-4)GlcNAc
How it was run: as §1

[13] = target: Man(a1-3)[Man(a1-6)]Man(a1-6)[Man(a1-2)Man(a1-3)]Man(b1-4)GlcNAc(b1-4)GlcNAc
How it was run: as §1

[14] = target: Neu5Ac(a2-3)Gal(b1-3)GalNAc(b1-4)Gal(b1-4)Glc
How it was run: as §1

[15] = target: Neu5Ac(a2-3)Gal(b1-3)GlcNAc6S
How it was run: as §1

[16] = target: Neu5Ac(a2-3)Gal(b1-4)GlcNAc(b1-3)Gal(b1-4)GlcNAc(b1-3)[Neu5Ac(a2-3)Gal(b1-4)GlcNAc(b1-3)Gal(b1-4)GlcNAc(b1-6)]GalNAc
How it was run: as §1

Neu5Ac(a2-6)Gal = target: Neu5Ac(a2-6)Gal
How it was run: as §1

[17] = target: Neu5Ac(a2-6)Gal(b1-4)GlcNAc(b1-2)[Neu5Ac(a2-6)Gal(b1-4)GlcNAc(b1-6)]Man(a1-6)[Neu5Ac(a2-6)Gal(b1-4)GlcNAc(b1-2)Man(a1-3)][GlcNAc(b1-4)]Man(b1-4)GlcNAc(b1-4)GlcNAc
How it was run: as §1

[18] = target: Neu5Ac(a2-6)Gal(b1-4)GlcNAc(b1-3)Gal(b1-4)GlcNAc(b1-3)Gal(b1-4)GlcNAc(b1-2)Man(a1-3)[Neu5Ac(a2-6)Gal(b1-4)GlcNAc(b1-3)Gal(b1-4)GlcNAc(b1-3)Gal(b1-4)GlcNAc(b1-2)Man(a1-6)]GalNAc
How it was run: as §1

[19] = target: Neu5Ac(a2-6)Gal(b1-4)GlcNAc(b1-6)[Gal(b1-3)GlcNAc(b1-3)]Gal(b1-4)Glc
How it was run: as §1

[20] = target: Neu5Ac(a2-8)Neu5Ac(a2-8)Neu5Ac(a2-3)Gal(b1-4)Glc
How it was run: as §1

[21] = target: Neu5Gc(b2-6)Gal(b1-4)GlcNAc
How it was run: as §1

B1: CVN-E41G (protein)
chain: MHHHHHHENLYFQSGNFSQACYNSAIQGSVLTSTCIRTNGGYNTSSIDLNSVIGNVDGSLKWQGSNFIETCRNTQLAGSSELAAECKTRAQQFVSTKINLDDHIAAIDGTLKYE
glycan array binding signal (z-score) [1]: -0.148 | glycan array binding signal (z-score) [2]: -0.145 | glycan array binding signal (z-score) [3]: -0.152 | glycan array binding signal (z-score) [4]: -0.123 | glycan array binding signal (z-score) [5]: -0.121 | glycan array binding signal (z-score) (Kdn(a2-3)Gal(b1-4)GlcNAc): -0.154 | glycan array binding signal (z-score) [6]: 7.32 | glycan array binding signal (z-score) [7]: 9.78 | glycan array binding signal (z-score) (Man(a1-2)Man(a1-3)Man): 5.5 | glycan array binding signal (z-score) [8]: 8.72 | glycan array binding signal (z-score) [9]: 11 | glycan array binding signal (z-score) [10]: 6.59 | glycan array binding signal (z-score) [11]: 8.16 | glycan array binding signal (z-score) [12]: 8.78 | glycan array binding signal (z-score) [13]: 4 | glycan array binding signal (z-score) [14]: -0.111 | glycan array binding signal (z-score) [15]: -0.165 | glycan array binding signal (z-score) [16]: -0.126 | glycan array binding signal (z-score) (Neu5Ac(a2-6)Gal): -0.168 | glycan array binding signal (z-score) [17]: -0.139 | glycan array binding signal (z-score) [18]: -0.112 | glycan array binding signal (z-score) [19]: -0.167 | glycan array binding signal (z-score) [20]: -0.173 | glycan array binding signal (z-score) [21]: -0.155
